According to PubChem BioAssay AID2284422 (EPA ToxCast):
Active and inactive are the calls of the source. The calls were made as follows: active = hit-call score of the fitted dose curve at least 0.9, where 1 is the maximum; inactive = score below 0.9.

experiment: CCTE_Deisenroth_DEVTOX-GLR_Meso_CellCount: Viability Assessment in CCTE's DevTox GLR-Meso Assay, Deisenroth Lab
Protocol: CCTE_Deisenroth_DEVTOX-GLR_Meso assay is a cell-based, multiplex-readout assay that uses RUES2-GLR, a human pluripotent cell line, with measurements taken at 48 hours after chemical dosing in a 384-well microplateCCTE_Deisenroth_DEVTOX-GLR_Meso_CellCount is 1 of 4 assay components calculated from the CCTE_Deisenroth_DEVTOX-GLR_Meso assay and it measures cell count. Using fluorescent nuclei staining, gain-of-signal activity can be used to understand changes in cell viability with fluorescent microscopy. It is designed to make measurements of nuclei counts as a surrogate for cell number, as detected with optical fluorescence microscopy by Perkin Elmer Harmony nuclei detection algorithm. To generalize the intended target to other relatable targets, this assay component is annotated to the cell cycle intended target family, where the subfamily is cytotoxicity.Data from the assay component CCTE_Deisenroth_DEVTOX-GLR_Meso_CellCount was analyzed as 1 assay endpoint. The endpoint the percent change in cell count relative to the 0.2% DMSO control in the CCTE_Deisenroth_DEVTOX-GLR_Meso assay. Furthermore, this assay endpoint can be referred to as a primary readout, because this assay has produced multiple assay endpoints where this one serves as a measure of cytotoxicity.
All assay protocols are aligned to the DevTox GLR-Endo assay workflow. Cells are seeded into 384-well microplates for 24 hours prior to initiating differentiation in defined media for a total duration of 48 hours. A total of two chemical exposures are administered in 24-hour intervals during the 48-hour differentiation period. At the assay termination point, cells are fixed and stained with a fluorescent dye demarcating the nucleus. High-content imaging is used to acquire brightfield and fluorescent channel images across 5 fields per well. Cell identification and mean biomarker fluorescence intensities are calculated with image analysis software to determine the total cell counts for viability assessment and the biomarker expression frequency for each lineage-dependent assay. A typical experimental design tests a 10-point concentration series (1 nM - 200 uM) for 28 compounds in single technical replicate. Assay plate controls include non-differentiated pluripotent cells (baseline control), lineage-specific differentiated cells (differentiation control), and DMSO solvent exposed differentiated cells (solvent control). Experiments typically comprise a minimum of four experimental replicates (n=4).

Row | Compound | outcome | AC50
1 | Nc1nc2ncc(CNc3ccc(C(=O)N[C@@H](CCC(=O)O)C(=O)O)cc3)nc2c(=O)[nH]1 | inactive | –
2 | Nc1cccc2c1C(=O)N(C1CCC(=O)NC1=O)C2=O (stereo unspecified) | inactive | –
3 | CCCC(CCC)C(=O)O | inactive | –
4 | CC/C(=C(/CC)c1ccc(O)cc1)c1ccc(O)cc1 | – | 2.86 µM (active)
5 | CC(=O)Nc1ccc(O)cc1 | inactive | –
6 | O=C1NC(=O)C(c2ccccc2)(c2ccccc2)N1 | – | 100 µM (active)
7 | O=C1CCC(N2C(=O)c3ccccc3C2=O)C(=O)N1 (stereo unspecified) | inactive | –
8 | CC1=C(/C=C/C(C)=C/C=C/C(C)=C/C(=O)O)C(C)(C)CCC1 | – | 18.5 µM (active)
9 | O=c1[nH]cc(F)c(=O)[nH]1 | – | 4.95 µM (active)
10 | CCN(CC)CCNC(=O)c1c(C)[nH]c(/C=C2\C(=O)Nc3ccc(F)cc32)c1C | – | 1.18 µM (active)
11 | CS(=O)(=O)OCCCCOS(C)(=O)=O | – | 57.8 µM (active)
12 | CN(Cc1cnc2nc(N)nc(N)c2n1)c1ccc(C(=O)N[C@@H](CCC(=O)O)C(=O)O)cc1 | inactive | –
13 | CC1(C)S[C@@H]2[C@H](NC(=O)Cc3ccccc3)C(=O)N2[C@H]1C(=O)O | inactive | –
14 | CC1=C(/C=C/C(C)=C/C=C/C(C)=C\C(=O)O)C(C)(C)CCC1 | – | 18.6 µM (active)
15 | CC(C)(c1ccc(O)cc1)c1ccc(O)cc1 | – | 33.5 µM (active)
16 | O=C1NS(=O)(=O)c2ccccc21 | inactive | –
